From PubChem BioAssay
An excerpt weighted towards active compounds, which were near 4.1% of everything screened.
tim10-1 inh: tim10-1 yeast growth inhibition; inhibition, % at 20 µM; S. cerevisiae tim10-1 ts strain growth, BacTiter-Glo, 24 h; 330,000 compounds, 2.2% hits; AID 463190;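 active = inhibition of at least 40%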;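 note: mutant grown at 25 °C; 0% = DMSO wells with yeast and 100% = wells holding no yeast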
TIM10 inh: growth inhibitors of TIM10 yeast strain; 330,000 compounds, 1.4% hits; S. cerevisiae TIM10 strain growth, BacTiter-Glo luminescence, 24 h; AID 463195; inhibition, % at 10 µM;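 active = inhibition of 40% or more at the single tested concentration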;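 note: wild-type TIM10 isogenic control strain grown at permissive 25 °C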
NALP1 yeast inh: NALP1 inhibition; S. cerevisiae NALP1/ASC/caspase-1 growth, X-gal OD620, 72 h; inhibition, % at 10 µM; 280,000 compounds, 0.61% hits; AID 2071; in the data active = inhibition mostly above about 24%, no sharp cut-off; inactive = mostly below about 32%
tim23-1 inh: inhibits growth of tim23-1 mutant yeast; inhibition, % at 20 µM; 330,000 compounds, 1.3% hits; S. cerevisiae tim23-1 growth, BacTiter-Glo luminescence, 24 h;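 active = growth inhibition of the mutant yeast at or above 50%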;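 note: temperature-sensitive mutant grown at 25 °C; plate controls were DMSO-treated mutant yeast for no effect and medium wells lacking yeast for full effect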
NLRP3 yeast inh: NALP3 inhibition in yeast | Yeast reconstituted NLRP3/ASC/caspase-1, beta-gal luminescence, 24 h | inhibition, % at 10 µM | 330,000 compounds, 0.39% hits | AID 2825;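 active = inhibition of 50% or more; inactive = inhibition below 50%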;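 note: plate controls were induced DMSO wells for no effect and uninduced yeast grown without galactose for full effect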
tim10-1 conf: tim10-1 yeast growth inhibition, confirmed; inhibition, % at 20 µM; S. cerevisiae tim10-1 ts strain growth, BacTiter-Glo, 24 h; shares compounds with tim10-1 inh; 7,400 compounds, 56% hits;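 active = inhibition of yeast growth at or above a set limit in either of two repeat tests at 20 µM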;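 note: tim10-1 mutant grown at permissive 25 °C to find synthetic lethal compounds; 0% = DMSO yeast wells and 100% = medium wells without yeast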
tim10 confirm: TIM10 yeast growth inhibition, confirmed | shares compounds with TIM10 inh | S. cerevisiae tim10 strain growth, BacTiter-Glo luminescence, 24 h | inhibition, % at 10 µM | 4,600 compounds, 63% hits | AID 463215;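 active = inhibition of yeast growth at or above a set limit in either of two replicates at 10 µM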;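 note: this counterscreen used the strain with wild-type TIM10; 0% = yeast with DMSO and 100% = medium wells lacking yeast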
tim23-1 confirm: tim23-1 yeast growth inhibition, confirmed; inhibition, % at 20 µM; 4,400 compounds, 83% hits; shares compounds with tim23-1 inh; S. cerevisiae tim23-1 growth, BacTiter-Glo luminescence, 24 h; AID 463218;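 active = inhibition above about 39% in either of two replicate wells at 20 µM, limit read from the data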;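 note: temperature-sensitive tim23-1 mutant grown at 25 °C; 0% = DMSO wells with yeast and 100% = medium wells without yeast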
An asterisk follows results filed as active; nt = no result given.

SMILES	tim10-1 inh	TIM10 inh	NALP1 yeast inh	tim23-1 inh	NLRP3 yeast inh	tim10-1 conf	tim10 confirm	others
Cc1ccc(S(=O)(=O)Nc2ccc(S(=O)(=O)Nc3nccs3)cc2)c([N+](=O)[O-])c1	53.8*	52.0*	14.2	50.2*	14.4	55.2*	46.6*	tim23-1 confirm=52.2*
N/C(=N\OC(=O)c1ccccc1Cl)c1cccnc1	10.3	13.0	10.8	15.3	10.6	nt	nt
O=C(c1ccccc1)c1ccc(OCC(O)CNCc2ccc(F)cc2)cc1 (stereo unspecified)	nt	nt	8.5	nt	nt	nt	nt
Cc1cccc2c1N(CCOc1ccccc1Cl)C(=O)C2=O	50.5*	27.3	1.4	55.9*	15.9	19.2	nt	tim23-1 confirm=-30.4
O=C(/C=C/c1cccc(C(F)(F)F)c1)Nc1cccc(C(F)(F)F)c1	55.0*	57.7*	12.9	72.0*	-15.1	56.1*	53.5*	tim23-1 confirm=69.4*
COc1ccc(CNC(=S)NCc2ccc(OC(C)C)cc2)cc1	33.6	9.0	19.9	1.4	16.3	nt	nt
COc1ccccc1N1CCN(C(=O)c2cc3c(C)nc4ccccc4c3o2)CC1	48.9*	17.7	15.8	54.2*	21.8	16.5	nt	tim23-1 confirm=33.5
O=C(COc1ccccc1)n1nc(-c2ccc(Cl)cc2)nc1NCc1ccco1	14.0	19.8	30.8	-2.0	0.6	nt	nt
COc1ccc(-c2nc(-c3ccccc3)c(-c3cc([N+](=O)[O-])ccc3C)[nH]2)cc1O	43.6*	16.6	3.1	52.8*	-2.9	36.4*	nt	tim23-1 confirm=58.0*
CCC1(c2ccc(F)cc2)NC(=O)N(CC(=O)N2CCN(C(=O)c3ccco3)CC2)C1=O (stereo unspecified)	-3.1	8.6	nt	-0.5	7.0	nt	nt
CCOc1ccc(NC(=S)c2ccc3ccccc3n2)cc1	23.2	16.0	-0.6	6.1	30.5	nt	nt
COc1ccc(C(=O)N/N=C\c2coc3ccc(Cl)cc3c2=O)cc1	44.2*	33.0	-2.8	83.7*	12.2	-4.2	nt	tim23-1 confirm=74.6*
O=C(Nc1cc(Cl)ccc1-n1cncn1)c1ccc([N+](=O)[O-])o1	71.7*	48.1*	nt	66.3*	10.3	57.7*	55.8*	tim23-1 confirm=50.0*
C=CC[n+]1c(-c2ccc(Cl)cc2Cl)csc1Nc1ccc(NC(C)=O)cc1	59.5*	36.8	-3.4	66.7*	21.8	58.5*	nt	tim23-1 confirm=78.5*
CCOc1ccc(OCCC(=O)OCC(=O)N2CCN(S(=O)(=O)c3ccc(C)cc3)CC2)cc1	34.3	26.5	nt	22.6	14.1	nt	nt
O=C(NC(=S)Nc1ccccc1N1CCCCC1)c1ccco1	49.1*	52.4*	-0.5	54.1*	-43.5	36.7*	-18.0	tim23-1 confirm=51.4*
Cc1nnnn1/C(=C\c1ccccc1)C(=O)OCC(=O)NC1CCCCC1	46.9*	40.8*	nt	54.0*	24.7	34.7*	49.5*	tim23-1 confirm=47.4*
Cc1cccc(Cc2c(C)nc3c(C(=O)NCc4ccco4)cnn3c2C)c1	41.0*	47.6*	-2.4	44.5	9.1	42.1*	39.8*
COc1ccc(CCN2C(=O)c3cccc4c(C(=O)N5CCCCC5)ccc(c34)C2=O)cc1OC	16.6	23.0	24.5	15.1	8.6	nt	nt
S=C(NCCN1CCOCC1)N/N=C/c1cccs1	-2.0	12.1	-18.1	-2.8	14.7	nt	nt
CNC(=S)N/N=C/c1cn(Cc2c(F)cccc2Cl)c2ccccc12	47.1*	57.1*	20.4	51.1*	15.6	37.0*	-9.8	tim23-1 confirm=40.0*
CCOC(=O)C1CCN(C(=O)c2ccc(OCC(=O)Nc3cccc(C(F)(F)F)c3)cc2)CC1	56.3*	54.1*	17.6	54.2*	2.2	56.3*	53.4*	tim23-1 confirm=53.4*
COc1ccc(/C=C2\COc3ccccc3C2=O)cc1OC	56.8*	50.2*	63.6	69.6*	36.4	57.4*	11.6	tim23-1 confirm=58.0*
COc1ccc(C2C3C=CCC(c4cccc(-c5ccc(C)cc5)c4)C3C(=O)N2Cc2ccccc2)cc1Cl (stereo unspecified)	45.7*	55.8*	-0.6	53.0*	8.6	40.2*	22.2	tim23-1 confirm=53.5*
CC(C(=O)NCc1ccccc1)n1cc([N+](=O)[O-])cn1 (stereo unspecified)	-0.5	-3.0	0.5	-2.4	4.6	nt	nt
SMILES	tim10-1 inh	TIM10 inh	NALP1 yeast inh	tim23-1 inh	NLRP3 yeast inh	tim10-1 conf	tim10 confirm	others
COc1ccc(CN(CCC(C)C)S(=O)(=O)c2ccccc2Br)cc1	21.3	-21.4	nt	34.1	nt	nt	nt
Cc1ccc(-c2nc3cnccn3c2Nc2ccc3c(c2)OCO3)o1	36.5	14.5	24.0	36.7	1.9	nt	nt
O=C1C(Cl)=C(N2CCCC2)C(=O)N1c1ccc(F)cc1	7.3	-2.4	6.8	25.1	7.9	nt	nt
COc1ccc(Cc2nc(-c3cccs3)no2)cc1	3.5	-6.1	2.7	5.3	36.9	nt	nt
O=C(c1ccc(Br)o1)N1CCN(CCc2ccncc2)CC1	17.9	-11.9	14.0	-0.9	13.5	nt	nt
CC(C)[C@@H]1CC[C@@H](C)c2c(-c3ccccc3)n[nH]c21	40.5*	46.0*	-10.2	47.0	31.5	21.2	49.0*
Cc1ccc(N2C(=O)CC(Sc3ncn[nH]3)C2=O)cc1C (stereo unspecified)	47.0*	56.3*	39.5*	76.9*	4.7	53.3*	55.3*	tim23-1 confirm=48.6*
CCOC(=O)N1CCN(c2cc3[nH]c(=S)[nH]c3cc2F)CC1	9.9	3.0	nt	-9.2	5.6	nt	nt
CC(C)(C)C(=O)NNC(=O)COc1ccc2ccccc2c1Br	-5.6	8.3	-10.5	16.8	10.2	nt	nt
Cc1ccc(S(=O)(=O)N2[C@@H](c3cccc(Cl)c3)C(C(=O)O)=CC[C@H]2c2ccc(C(C)C)cc2)cc1	27.6	14.4	nt	40.0	-4.5	nt	nt
CCCCn1c(CCC(=O)O)nc2cc(S(=O)(=O)N3CCCC3)ccc21	-2.2	-3.5	nt	-0.6	21.3	nt	nt
Cc1ccc(SCCNS(=O)(=O)c2ccc3c(c2)OCCO3)cc1	52.4*	51.1*	9.9	55.5*	18.8	42.4*	-6.0	tim23-1 confirm=52.6*
O=C(Nc1nc2c(Br)cccc2s1)C1CC1	46.2*	19.9	10.6	79.8*	-0.6	36.4*	nt	tim23-1 confirm=75.7*
CN(c1ccccc1)S(=O)(=O)c1ccc(NC(=O)c2ccccc2)cc1	3.6	-1.6	23.7	43.2	34.5	nt	nt
COc1ccc2[nH]c3c4c(ccc3c2c1)C(=O)C=CC4=O	61.6*	79.1*	11.5	75.7*	38.2	77.0*	98.9*	tim23-1 confirm=-22.8
O=C(NC(=S)NCc1ccc(Cl)cc1Cl)c1ccco1	16.1	6.9	nt	41.9	5.6	nt	nt
Cc1ccc(NC(=O)CS(=O)CC(=O)Nc2ccccc2-c2ccc(C)o2)cc1 (stereo unspecified)	45.4*	29.5	11.7	50.2*	5.3	28.4*	nt	tim23-1 confirm=46.7*
CCCOc1ccccc1/C=C(\C#N)C(=O)Nc1cccc(C)n1	49.2*	37.2	0.0	56.5*	8.7	45.1*	nt	tim23-1 confirm=57.2*
COc1ccc(N(CC(=O)NCc2ccco2)C(=O)CNS(=O)(=O)c2ccc(Cl)cc2)cc1	3.0	-12.4	-2.4	10.5	12.3	nt	nt
O=C(Nc1ccc(Cl)cc1C(=O)Nc1ccc(Br)cn1)c1ccco1	44.9*	44.1*	13.1	59.5*	26.3	41.9*	48.2*	tim23-1 confirm=57.5*
Cc1cc(N=Nc2ccc(Cl)cc2)cc(CN2CCOCC2)c1O	28.8	30.3	0.0	27.7	21.5	nt	nt
CCOC(=O)C1=C(N)OC2=C(C(=O)CC(C)(C)C2)C1c1cc(CSc2nnnn2C)cs1 (stereo unspecified)	10.7	-1.5	-5.4	14.0	2.2	nt	nt
